Reference: the supplement of paper PMC5919970
Structures can show the parent of a compound that is named as a salt. Over roughly 2,000 compounds, “fractional viability relative to vehicle” has its median near 0.91; the lowest 2% begin near 0.045. The sample holds the lowest values, similar compounds and a random draw of the others, so the mix is not that of the screen.

Tested on: TYKNU
Assay: fractional viability relative to vehicle; TYKNU is a high-grade serous ovarian cancer line; higher = less growth inhibition
Details: 72 h
Summary of the method: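 TYKNU control cells or lentiCRISPRv2 knockout derivatives were seeded at 500 cells per well into drug-stamped 384-well plates holding a ~2100-compound library at 2 or 10 μM, in duplicate. Cells were grown at 37 °C in 5% CO2 in RPMI 1640 with 10% FBS, and drug treatment lasted 72 h. Viability was read by Cell Titer Glo luminescence. Duplicate treatment wells were averaged and normalised to duplicate control wells from the same plate position.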

[1] = 2uM, genotype: DNM1L knockout (sgDNM1L #1)
[2] = 2uM, genotype: sgCTRLA1 (non-targeting control)
[3] = 10uM, genotype: DNM1L knockout (sgDNM1L #1)
[4] = 10uM, genotype: sgCTRLA1 (non-targeting control)

SMILES | fractional viability [1] | fractional viability [2] | fractional viability [3] | fractional viability [4]
O=C(NC[C@H](O)CO)c1ccncc1Nc1ccc(I)cc1F | 0.333 | 0.318 | 0.212 | 0.205
CCCSc1nc(N[C@@H]2C[C@H]2c2ccc(F)c(F)c2)c2nnn([C@@H]3C[C@H](OCCO)[C@@H](O)[C@H]3O)c2n1 [Ticagrelor] | 0.944 | 1.12 | 0.492 | 0.903
CCN(CC)C(=S)SSC(=S)N(CC)CC [Disulfiram] | 0.456 | 0.291 | 0.0708 | 0.0241
CC(=O)N1c2ccc(-c3ccc(C(=O)O)cc3)cc2[C@H](Nc2ccc(Cl)cc2)C[C@@H]1C | 0.281 | 0.395 | 0.237 | 0.208
CC(=O)Nc1ccc(C(=O)Nc2ccccc2N)cc1 [CI994 (Tacedinaline)] | 0.966 | 0.965 | 0.456 | 0.675
CNCc1ccc(C)c(NC(=O)c2ccc(Nc3nc(-c4ccccc4)c4ccccc4n3)cc2)c1 | 0.752 | 1.03 | 0.0487 | 0.0706
Cc1cc(Nc2ccc(NC(=O)c3ccc(Nc4ccnc5ccccc45)cc3)cc2)nc(N)n1 | 0.0197 | 0.0121 | 0.0121 | 0.00969
COc1cc(OC)c2c(=O)[nH]c(-c3cc(C)c(OCCO)c(C)c3)nc2c1 | 1.15 | 1.12 | 0.973 | 1.03
CN(C)CCNC(=O)c1cccn2c(=O)c3cc4ccccc4cc3nc12 | 0.389 | 0.417 | 0.107 | 0.0609
Cc1cnc(Nc2ccc(N3CCN(C)CC3)cc2)nc1Nc1cccc(S(=O)(=O)NC(C)(C)C)c1 | 0.363 | 0.472 | 0.0682 | 0.0804
C=CC(=O)Nc1cccc(Nc2nc(Nc3ccc(OCCOC)cc3)ncc2F)c1 | 0.626 | 0.721 | 0.273 | 0.297
Cc1cnc(Nc2ccc(OCCN3CCCC3)cc2)nc1Nc1cccc(S(=O)(=O)NC(C)(C)C)c1 | 0.352 | 0.378 | 0.0362 | 0.0573
Cc1nc(Nc2cnn(C3CCNCC3)c2)nc2c1N(C)C(=O)c1cc3ccccc3cc1N2C | 0.723 | 0.802 | 0.376 | 0.51
CCN(CC)CCOc1ccc(C(=C(Cl)c2ccccc2)c2ccccc2)cc1 [Clomifene citrate] | 0.751 | 1.08 | 0.178 | 0.479
O=S(=O)(NCCSSCCNS(=O)(=O)c1cc(Cl)ccc1Cl)c1cc(Cl)ccc1Cl | 0.891 | 0.899 | 0.197 | 0.43
Cc1cc(Nc2ncc(Cl)c(Nc3ccccc3S(=O)(=O)C(C)C)n2)c(OC(C)C)cc1C1CCNCC1 | 0.612 | 0.403 | 0.026 | 0.0128
CN1CCN(Cc2ccc(Nc3ncc(Cl)c(Nc4ccccc4S(=O)(=O)N(C)C)n3)cc2)CC1 | 0.22 | 0.229 | 0.234 | 0.18
O=C(O)c1cc2cccc([N+](=O)[O-])c2[nH]1 | 0.859 | 1.09 | 0.957 | 0.802
CCCCNc1ncc2c(-c3ccc(CN4CCN(C)CC4)cc3)cn([C@H]3CC[C@H](O)CC3)c2n1 | 0.322 | 0.41 | 0.0773 | 0.0599

SMILES | fractional viability [1] | fractional viability [2] | fractional viability [3] | fractional viability [4]
C=CCc1cccc(/C=N/NC(=O)CN2CCN(Cc3ccccc3)CC2)c1O | 0.604 | 0.671 | 0.277 | 0.27
Cc1[nH]nc2ccc(-c3cncc(OC[C@@H](N)Cc4ccccc4)c3)cc12 | 0.23 | 0.212 | 0.137 | 0.0399
CC[C@H]1OC(=O)C[C@@H](O)[C@H](C)[C@@H](O[C@@H]2O[C@H](C)[C@@H](O)[C@H](N(C)C)[C@H]2O)[C@@H](CCN2C[C@H](C)C[C@H](C)C2)C[C@@H](C)C(=O)/C=C/C(C)=C/[C@@H]1CO[C@@H]1O[C@H](C)[C@@H](O)[C@@H](OC)[C@H]1OC [Tilmicosin] | 2.22 | 1.13 | 1.49 | 1.11
CC(/C=C1\SC(=S)N(CC(=O)O)C1=O)=C\c1ccccc1 [Epalrestat] | 0.92 | 1.11 | 0.89 | 1.03
CCOC(=O)[C@H]1O[C@@H]1C(=O)N[C@@H](CC(C)C)C(=O)NCCC(C)C [Aloxistatin] | 0.853 | 0.91 | 0.817 | 0.78
Cc1c[nH]c(/C=C2\C(=O)Nc3ccccc32)c1CCC(=O)O | 0.91 | 0.936 | 0.874 | 0.784
CC(C)(Cc1ccc2ccccc2c1)NC[C@@H](O)COc1cccc(Cl)c1C#N | 0.854 | 1.1 | 0.585 | 0.0354
CC(C)NCC(O)COc1cccc2ccccc12 (configuration not stated) [Propranolol HCl] | 0.866 | 1.12 | 0.82 | 1.1
CC(C)(C)NCC(O)COc1cccc2c1CCC(=O)N2 (configuration not stated) [Carteolol HCl] | 0.876 | 1.16 | 0.838 | 1.14
NCc1c[nH]c(=S)n1[C@H]1CCc2c(F)cc(F)cc2C1 [Nepicastat (SYN-117) HCl] | 0.973 | 1.11 | 0.953 | 0.993
NC1=N[C@@](c2cccc(-c3cncnc3)c2)(c2ccnc(C(F)F)c2)c2cccc(F)c21 | 0.851 | 1.01 | 0.765 | 0.736
CCCc1cc2c(N3CCN(C4=NCC(C)(C)S4)CC3)ncnc2s1 [MI-2 (Menin-MLL Inhibitor)] | 0.919 | 0.869 | 0.747 | 0.665
CCOC(=O)c1cnc2ccc(-c3cncc(NS(=O)(=O)c4ccccc4)c3)cn12 | 0.176 | 0.171 | 0.183 | 0.108
O=C(c1ccccc1)c1ccc2nc(NC(=O)c3csc(C4CCN(c5ncnc6ccsc56)CC4)n3)[nH]c2c1 | 0.749 | 1.15 | 0.481 | 0.328
CC(C)OC(=O)C1=CN(C(=O)c2ccc(F)c(F)c2)CC(C)(C)c2c1[nH]c1ccccc21 | 0.991 | 1.05 | 0.865 | 0.965
CN1CCN(c2ccc(C(=O)Nc3n[nH]c4ccc(Cc5cc(F)cc(F)c5)cc34)c(NC3CCOCC3)c2)CC1 [Entrectinib (RXDX-101)] | 0.597 | 0.771 | 0.0511 | 0.0303
CO[C@@H](C(=O)N1Cc2[nH]nc(NC(=O)c3ccc(N4CCN(C)CC4)cc3)c2C1)c1ccccc1 | 0.503 | 0.521 | 0.486 | 0.427
CCc1cccc(CC)c1NC(=O)N1Cc2[nH]nc(NC(=O)c3ccc(N4CCN(C)CC4)cc3)c2C1 | 0.538 | 0.711 | 0.359 | 0.462
OCc1ccc(O[C@@H]2O[C@H](CO)[C@@H](O)[C@H](O)[C@H]2O)cc1 [Gastrodin] | 0.926 | 1.16 | 0.853 | 1.06
